Screens: PubChem BioAssay, National Center for Advancing Translational Sciences (NCATS)
The entries come from a sample that favours hits as a whole.
Pf Dd2 inh: inhibitors of Plasmodium falciparum Dd2 growth; P. falciparum Dd2 growth, SYBR Green, 72 h; Potency, µM (doses to about 28.9 µM), for inactives: at the top dose activity, negative = inhibition, actives largely listed as inhibitors; 4.3% of 120,000 active; active = well fitted inhibition curve with a large enough effect;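 note: plate controls were DMSO vehicle for no effect and reference drug for full effect; nearly all actives have a fitted effect of over 65% in size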
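Readout: SYBR Green fluorescence, 485 nm excitation, 535 nm emission, after ~16 h lysis at 37C. Before that, Dd2-infected red cells (2.5% hematocrit) grew 72 h with compound, 29 uM top final concentration.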
* hit, by the source's call; i = inactive; [ ] = remark or other dose. Potency is the fitted concentration of half-maximal effect.

SMILES | Pf Dd2 inh
O=C(Cn1cccc1-c1nc(-c2ccc3c(c2)OCO3)no1)Nc1ccccc1 | 2.8µM*
CC(C)C[C@@H]1N[C@H](C(=O)NCC2CC2)Cc2cn(Cc3nccn3C)c3cccc1c23 | -18%[44.1 µM]
COCC(=O)N(C1CCOCC1)C1CCN(C(=O)c2cccnc2C)CC1 | -5%
Cc1nc(C)c(C(=O)N2C[C@@H](Oc3ccccc3)C[C@H]2C(=O)NC2CC2)s1 | -4%
C1CCC(c2nc(CCOCC3CCOCC3)no2)NC1 (stereo not given) | i
CC(=O)Nc1ccc(-c2nnc3n2CCCC3)cc1 | 25%
Cc1cccc(CC(C)NC(=O)c2coc(COc3ccc4c(c3)OCO4)n2)n1 (stereo not given) | -2%
CC(C)C(=O)N1CCN(c2nc3c(s2)CC(C(=O)NCc2ccco2)CC3)CC1 (stereo not given) | 13µM*
Cc1cc(C)n(Cc2ccc(C(=O)NCC3Cn4cccc4CN3Cc3ccccc3)o2)n1 (stereo not given) | 5µM*
Cc1cc(C(=O)N2CC(F)(F)C[C@H]2c2nnc(C3CC3)o2)on1 | -25%
COCCC(=O)Nc1ccc2c(c1)CCC(=O)N2C | 5%
COc1nnc(-c2ccc(N3CCCCC3)c(NC(=O)c3ccc(C)cc3)c2)c2ccccc12 | -8%
O=C(CN1C(=O)NC2(CCCCC2)C1=O)N1CCCCCC1 | -14%
COC[C@@H]1CN(C(=O)c2occc2C)C[C@H]1c1ccncc1 | 4%
Cc1noc([C@@H]2CN(C(=O)CCc3ccccc3)C[C@H]2CO)n1 | 43%
Cc1ccccc1Oc1ncccc1CNC(=O)CCc1c(C)nn(C)c1C | -18%
COc1cccc(-c2cc3c(=O)n(CCNC(=O)c4cc5ccccc5[nH]4)ccn3n2)c1 | i
C=CCO[C@@H]1CCN2C(=O)c3cc(-c4cccc(C(F)(F)F)c4)ccc3NC(=O)[C@H]12 | -23%[44.1 µM]
O=C(CCn1ccc(=O)[nH]c1=O)NC1CCCN(CCCc2ccccc2)C1 (stereo not given) | -10%
Cc1nccn1CCNC(=O)CCC[C@H]1NC[C@@H]2C[C@H]1CN(Cc1ccccc1)C2 | 3.5µM*
CCn1cc(NC(=O)C[C@H]2NC(=O)c3ccccc3NC2=O)c(C)n1 | 6%
COc1cccc(NC(=O)c2cnc(-c3ccc(C)cc3)nc2-c2ccncc2)c1 | -23%
COc1ccc(CCc2nc3nccc(-c4ccco4)n3n2)cc1 | -18%
Cc1ccccc1Cn1nc2n(c1=O)CCCCC2 | 5%
Cc1ccc(-n2c(C)cc(/C=C(\C#N)C(=O)Nc3ccc(C)c(C)c3)c2C)cc1 | 2%
SMILES | Pf Dd2 inh
CN(C)c1ccc(C(=O)N[C@H]2C[C@H]3C(=O)NC[C@@H](CCC(=O)NCc4ccc(F)cc4)N3C2)cc1 | -6%
CN1CCN(c2nc3c(c(=O)[nH]2)CCN(Cc2cc(F)cc(F)c2)CC3)CC1 | i[5.79 µM]
CCOc1ccc(NC(=O)Cn2cc(C(=O)c3ccc(CC)cc3)c(=O)c3cc(OC)c(OC)cc32)cc1 | -7%
O=C(COc1ccc(Cl)cc1)Nc1cccc(-c2nnc3n2CCCC3)c1 | 3.2µM*
CC(C)c1ccc(NC(=O)Cn2c(=O)n(Cc3nc(-c4ccccc4)no3)c(=O)c3cc4c(cc32)OCO4)cc1 | -8%
Cn1c(=O)[nH]cc(CC(=O)N2CCC3(CC(=O)NC3=O)C2)c1=O (stereo not given) | 25%
CSc1cccc(NC(=O)COc2cccc(-c3nnc4n3CCCC4)c2)c1 | 11µM*
O=C1CC2CCCC(C1)N2[S+](=O)([O-])c1ccccc1 | 3%[44.1 µM]
COc1ccc(CNC(=O)[C@@H]2CCC[C@@H](NCC3CC3)CN(C)C(=O)C2)cc1 | -22%[44.1 µM]
COc1ccccc1Nc1c2c(nc3ccc(NC(=O)/C=C/c4cccc(OC)c4OC)cc13)CCCC2 | 1.1µM*
O=C([C@H]1C[C@H](Oc2ccccc2)CN1C(=O)C1CCC1)N1CCOCC1 | 10%
C[C@H](O)c1onc(-c2ccc(Cl)cc2)c1C(=O)NC1CCC1 | -16%[44.1 µM]
CC(C)(C)OC(=O)N1CC(NCc2ccc(C(F)(F)F)cc2)C1 | -7%
CCNC(=O)Nc1ccc([C@H]2OCC(=O)N(Cc3ccc(F)cc3)[C@@H]2CO)cc1 | -10%[44.1 µM]
CCc1ccc(C2c3c(-c4ccccc4O)n[nH]c3C(=O)N2Cc2ccncc2)cc1 (stereo not given) | 8.9µM*
COc1ccc(CCN2C(=O)c3[nH]nc(-c4ccccc4O)c3C2c2ccc(O)c(OC)c2)cc1 (stereo not given) | 10µM*
CCc1nc2ccc(C(=O)N3CCN(c4ccccc4F)CC3)cc2nc1CC | 2.8µM*
CC(C)NC(=O)C[C@@H]1O[C@H](CNC(=O)c2ccccc2)[C@@H](O)[C@H]1O | 4%[44.1 µM]
COCCCNC(=O)CCC[C@@H]1[C@H]2CCCN3CCC[C@@H](CN1C(=O)c1ccccc1)[C@@H]23 | i
COCC(=O)N1CC[C@]2(O)CCN(C(=O)c3ccn(C)c3C)C[C@@H]2C1 | 13%
C1CC2(CCN1)CC(OCC1CC1)CCO2 (stereo not given) | 25%
CC(C)C(=O)N1CCC2(CC1)CC(N(Cc1ccccc1)C1CC1)CCO2 (stereo not given) | -23%
O=C(CCC1CCCC1)N1CCC(c2nc(C3CCOCC3)no2)C1 (stereo not given) | i
O=C1c2cc(N3CCOCC3)nc(-c3ccc(F)cc3)c2CN1Cc1ccccc1 | -12%[44.1 µM]
CC(C)c1nc2c(c(-c3ccc(O)cc3)n1)CN(C(=O)c1cccc(Cl)c1)CC2 | 4.5µM*
SMILES | Pf Dd2 inh
CCOc1ccc(NC(=O)c2cc(S(=O)(=O)N3CCOCC3)ccc2F)cc1 | i
O=C(NCCSc1c[nH]c2ccccc12)c1ccc(Cl)cc1 | -2%
CC(=O)N1CCC2(CC1)CC(c1ccccc1)=NO2 | 6%[44.1 µM]
COc1ccc(-c2nc(C)c(C)cc2C#N)c2cccnc12 | -1%
Cc1ccc(Cl)cc1NC(c1ccc(F)cc1)c1nnc(-c2ccccc2)o1 (stereo not given) | 13µM*
Cc1cccc(NC(=O)Cn2c(=O)n(CC3CCC(C(=O)NCCc4ccccc4)CC3)c(=O)c3ccccc32)c1C (stereo not given) | i
O=C(c1ccccc1)N1CC2(CCCCN2Cc2cccnc2)Cc2ccccc21 (stereo not given) | 10µM*
Cc1ccc(-n2nc(C)c([C@@H]3C=C[C@@H](NCc4ccc(N(C)C)cc4)C3)c2C)cc1Cl | -42%[44.1 µM]
O=C1NCCCCCCN(C(=O)C2CC2)[C@H]2C[C@H](C(=O)N3CCc4ccccc4C3)C[C@@H]12 | i
O=C(O)C1CC2(CCN(C(=O)CCCn3ccnc3)CC2)CN1 (stereo not given) | -5%
CC(C)n1cc(CN2CC[C@@H](c3ccc4ccccc4c3)[C@H](O)C2)cn1 | 10µM*
Cc1cnc(C(=O)N2CCCCCCNC(=O)[C@@H]3C[C@@H](C(=O)N4CCc5ccccc5C4)C[C@@H]32)cn1 | -16%
COc1cc(OC)cc(C(=O)N2CCC3(CC2)N=C(c2ccccc2)NO3)c1 | 15%
COc1ccc(Cl)cc1C(=O)N1CCCC(c2[nH]ccc2C(N)=O)C1 (stereo not given) | 3%
COc1ccc(-c2noc([C@@H]3C[C@@H](O)CN3C3CCCCC3)n2)cc1 | i
CCOC(=O)c1cccc(NC(=O)N2CC=C(c3c[nH]c4ccccc34)CC2)c1 | 6.3µM*
CCCn1nc(C)c2c1NC(=O)CC2c1ccc(OCC(N)=O)c(OC)c1 (stereo not given) | -21%
CCc1ccccc1NC(=O)Nc1cccc(-c2ccc(N3CCOCC3)nn2)c1 | -24%
COc1ccc(NC(=O)CSc2cn(CCNC(=O)c3ccc(OC)cc3)c3ccccc23)cc1 | -12%
CN(Cc1ccc(F)cc1)C1CCCc2ccccc21 (stereo not given) | i
COCCNC(=O)c1cc(-c2ccc(OC)cc2)nc2c1c(C)nn2-c1ccccc1 | -30%
COCC(=O)N(C)C1CCc2ccccc21 (stereo not given) | -21%[44.1 µM]
COc1ccc(C(=O)N2CC(C(=O)N(C)C)C3(CCOCC3)C2)cc1 (stereo not given) | 0%
CCCn1cc(S(=O)(=O)c2ccc(OC)cc2)c(=O)c2cc(F)c(N3CCCCCC3)cc21 | 11µM*
